Among the data in PubChem BioAssay are composite z-score and z-score values, retold here.

Test [1] relates to Wnt5a (protein binding on small-molecule microarray). Description: small molecules binding Wnt5a protein – biophysical, small-molecule microarray, 635/667 nm fluorescence, primary screen (AID 1142).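 Also: fluorescence read at 667 nm with signal to noise per printed feature.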 The note with it: 635 nm fluorescence, higher = more signal.
A short description of test [2]: ATP-based viability of Huh7 replicon cells – cell-based, CellTiter-Glo luminescence, basal, 48 h, cytotoxicity control for HCV replication inhibitor project, primary screen (AID 1143).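 Also: Huh7 hepatoma cells carrying a hepatitis C replication reporter with no stimulus; test concentration not given here.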 The note with it: higher = more signal, called active from +8 up or from −8 down. On the technique in general: A replicon is a self-replicating genome or part of one, used to study replication in cells.

Test [3] is described as follows: Pseudomonas biofilm growth suppression – PAO1 strain, BacTiter-Glo luminescence, LB-PBS, primary screen (AID 1144). The conditions noted are these: P. aeruginosa PAO1 biofilm, 12 h, higher = more signal.
A short description of test [4]: basal CRE-LacZ reporter activity in PC12 – cell-based, unstimulated, primary screen (AID 1145). The note with it: no forskolin, luminescence, 4.5 h, higher = more signal, called active from +8 up or from −8 down.
The nature of test [5]: forskolin-driven CRE-LacZ activity in PC12 – cell-based, CRE-LacZ reporter, forskolin-stimulated, primary screen (AID 1146).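 Also: PC12 cells with 6xCRE LacZ reporter stimulated by forskolin 10 µM; beta-galactosidase reporter signal reflecting CREB driven transcription.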 The note with it: luminescence, 4.5 h, higher = more signal, called active from +8 up or from −8 down.
In test [6] the target is Streptavidin (Streptomyces avidinii) (UniProt P22629). Description: compounds binding control protein streptavidin – biophysical, small-molecule microarray, 635/667 nm fluorescence, artefact control for SMM compound annotation, primary screen (AID 1147).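 Also: signal reflects streptavidin binding to arrayed compounds as a control protein.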 The note with it: higher = more signal.
Test [7] is described as follows: probe aInhba binding on compound microarray – biochemical, small-molecule microarray, 635/667 nm fluorescence, primary screen (AID 1148).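 Also: score merges 667nm spot fluorescence with signal-to-noise for antibody binding to printed compounds.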 The note with it: higher = more signal.
Test [8] deals with Torsin-1A (Homo sapiens) (UniProt O14656). Description: TOR1A wild-type binding on microarray – cell lysate, small-molecule microarray, lysate, 635/667 nm, primary screen (AID 1149). The note with it: COS7 hTOR1A-WT lysate, 635 nm fluorescence, higher = more signal.
Test [9] has the same target. The test is described as follows: torsin A mutant lysate binding on microarrays – cell lysate, small-molecule microarray, COS7 lysate, 635/667 nm fluorescence, primary screen (AID 1150).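 Also: score pools 667 nm emission and signal to noise measuring lysate protein binding.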 The note with it: COS7 hTOR1A mutant lysate, 635 nm fluorescence, higher = more signal.
The test system of test [10] is Sonic hedgehog protein (Shh). Description: Sonic hedgehog microarray binding compounds – biochemical, small-molecule microarray, 635/667 nm fluorescence, primary screen (AID 1151).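 Also: Shh protein binding to compounds spotted on small-molecule microarray slides; score combines spot fluorescence intensity with signal-to-noise across triplicate slides.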 The conditions noted are these: 635 nm fluorescence, higher = more signal.
The nature of test [11]: optical density shifts of acrAB sulA E. coli – strain DRC41, OD650, 48 h, E. coli filamentation inducer project, primary screen (AID 1152).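 Also: E. coli MC1000 strain DRC41 lacking acrAB efflux pump and sulA.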 The conditions noted are these: higher = more signal, called active from +8 up or from −8 down.
A short description of test [12]: probe aLefty1 binding on compound microarray – biochemical, small-molecule microarray, 635/667 nm fluorescence, primary screen (AID 1153).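 Also: score merges spot fluorescence with signal-to-noise ratio from the scanned slide images.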 The note with it: higher = more signal.
Test [13] can be described thus: plasmodial surface anion channel blockers, osmotic lysis – cell-based, P. falciparum Indochina, OD700, 1 h, primary screen (AID 1154). The conditions noted are these: P. falciparum Indochina infected RBC osmotic lysis, higher = more signal, called active from +8 up or from −8 down.
Test [14] is described as follows: plasmodial surface anion channel blockers, osmotic lysis – cell-based, P. falciparum Indochina, OD700, 2 h, primary screen (AID 1155).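 Also: lysis reports solute entry through the parasite surface anion channel PSAC.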 The conditions noted are these: P. falciparum Indochina infected erythrocytes, higher = more signal, called active from +8 up or from −8 down.
The nature of test [15]: changes in parasitized red cell lysis, either direction – P. falciparum Indochina, OD700, 3 h, PSAC antagonist project, primary screen (AID 1156). The note with it: P. falciparum-infected erythrocytes, osmotic lysis, higher = more signal, called active from +8 up or from −8 down.
Test [16] can be described thus: plasmodial surface anion channel blockers, osmotic lysis – cell-based, P. falciparum Indochina, OD700, 18 h, primary screen (AID 1157). The note with it: P. falciparum Indochina infected erythrocytes, osmotic lysis OD700, 18 h; higher = more signal, called active from +8 up or from −8 down.
The nature of test [17]: S6 kinase pathway phospho-S6 level changes – cell-based, A549, cytoblot, luminescence, serum-stimulated, primary screen (AID 1158).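 Also: serum-stimulated A549 lung adenocarcinoma cells; signal is phosphorylated S6 detected by cytoblot immunostaining with HRP secondary.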 The conditions noted are these: 5 h, higher = more signal.
The target of test [18] is NADPH oxidase 2 (Homo sapiens) (UniProt P04839). Description: compounds shifting NOX2 Amplex Red fluorescence – cell-based, HEK293-NOX2, PMA-stimulated, NOX inhibitor project, primary screen (AID 1159). Also: test concentration not given here. The note with it: 45 min, higher = more signal, called active from +8 up or from −8 down.
In test [19] the target is NADPH oxidase 4 (Homo sapiens) (UniProt Q9NPH5). The test is described as follows: compounds shifting NOX4 Amplex Red fluorescence – cell-based, HEK293-NOX4, tetracycline-induced, NOX inhibitor project, primary screen (AID 1160). The note with it: HEK293-NOX4, Amplex Red H2O2 fluorescence, 45 min; higher = more signal, called active from +8 up or from −8 down.
Test [20] addresses NADPH oxidase 5 (Homo sapiens) (UniProt Q96PH1). Description: compounds shifting NOX5 Amplex Red fluorescence – cell-based, HEK293-NOX5, NOX inhibitor project, primary screen (AID 1161). The note with it: HEK293-NOX5, ionomycin, 45 min, higher = more signal.

Each structure is given as a SMILES string. The source made the active and inactive calls. Unless noted, no rule for the calls is given here.

Streptavidin (Streptomyces avidinii), sequence (P22629 whole entry, looked up): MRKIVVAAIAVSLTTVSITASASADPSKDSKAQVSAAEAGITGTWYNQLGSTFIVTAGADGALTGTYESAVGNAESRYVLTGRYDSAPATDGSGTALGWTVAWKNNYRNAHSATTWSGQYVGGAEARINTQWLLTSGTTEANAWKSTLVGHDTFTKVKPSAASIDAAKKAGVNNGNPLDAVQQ
NADPH oxidase 5 (Homo sapiens), sequence (Q96PH1 whole entry, looked up): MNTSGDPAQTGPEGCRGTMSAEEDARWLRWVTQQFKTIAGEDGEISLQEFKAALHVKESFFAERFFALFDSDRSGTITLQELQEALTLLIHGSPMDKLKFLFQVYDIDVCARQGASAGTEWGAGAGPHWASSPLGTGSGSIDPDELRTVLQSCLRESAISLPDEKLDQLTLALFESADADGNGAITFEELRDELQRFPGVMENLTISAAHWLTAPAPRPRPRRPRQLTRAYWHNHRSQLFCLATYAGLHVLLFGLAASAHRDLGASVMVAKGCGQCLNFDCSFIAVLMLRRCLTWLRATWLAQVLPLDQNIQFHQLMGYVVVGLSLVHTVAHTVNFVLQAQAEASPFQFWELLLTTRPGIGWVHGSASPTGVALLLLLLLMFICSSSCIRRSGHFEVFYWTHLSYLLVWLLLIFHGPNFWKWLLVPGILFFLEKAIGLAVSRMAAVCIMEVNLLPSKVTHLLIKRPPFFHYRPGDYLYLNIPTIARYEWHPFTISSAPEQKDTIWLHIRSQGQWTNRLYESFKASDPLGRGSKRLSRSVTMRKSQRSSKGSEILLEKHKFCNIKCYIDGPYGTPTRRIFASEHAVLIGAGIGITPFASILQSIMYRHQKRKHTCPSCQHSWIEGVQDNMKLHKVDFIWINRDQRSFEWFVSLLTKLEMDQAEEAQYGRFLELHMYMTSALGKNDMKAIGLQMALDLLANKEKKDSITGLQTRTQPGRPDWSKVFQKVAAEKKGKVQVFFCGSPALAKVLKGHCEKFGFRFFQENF
NADPH oxidase 4 (Homo sapiens), sequence (Q9NPH5 whole entry, looked up): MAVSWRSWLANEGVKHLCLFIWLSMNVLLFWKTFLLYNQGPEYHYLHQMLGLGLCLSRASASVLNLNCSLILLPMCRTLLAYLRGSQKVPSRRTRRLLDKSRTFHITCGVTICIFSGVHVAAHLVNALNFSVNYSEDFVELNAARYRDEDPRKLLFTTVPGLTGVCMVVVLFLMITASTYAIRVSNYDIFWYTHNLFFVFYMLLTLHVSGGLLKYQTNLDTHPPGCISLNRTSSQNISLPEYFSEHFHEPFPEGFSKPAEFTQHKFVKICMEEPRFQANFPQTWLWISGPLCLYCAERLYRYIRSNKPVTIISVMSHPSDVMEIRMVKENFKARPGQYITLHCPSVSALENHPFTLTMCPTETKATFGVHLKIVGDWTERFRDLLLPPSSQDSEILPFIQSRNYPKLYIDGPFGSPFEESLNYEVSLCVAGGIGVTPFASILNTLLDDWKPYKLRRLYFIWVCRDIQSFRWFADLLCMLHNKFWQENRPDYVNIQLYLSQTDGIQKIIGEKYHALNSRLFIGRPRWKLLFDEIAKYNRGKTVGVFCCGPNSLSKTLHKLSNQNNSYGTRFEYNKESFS
NADPH oxidase 2 (Homo sapiens), sequence (P04839 whole entry, looked up): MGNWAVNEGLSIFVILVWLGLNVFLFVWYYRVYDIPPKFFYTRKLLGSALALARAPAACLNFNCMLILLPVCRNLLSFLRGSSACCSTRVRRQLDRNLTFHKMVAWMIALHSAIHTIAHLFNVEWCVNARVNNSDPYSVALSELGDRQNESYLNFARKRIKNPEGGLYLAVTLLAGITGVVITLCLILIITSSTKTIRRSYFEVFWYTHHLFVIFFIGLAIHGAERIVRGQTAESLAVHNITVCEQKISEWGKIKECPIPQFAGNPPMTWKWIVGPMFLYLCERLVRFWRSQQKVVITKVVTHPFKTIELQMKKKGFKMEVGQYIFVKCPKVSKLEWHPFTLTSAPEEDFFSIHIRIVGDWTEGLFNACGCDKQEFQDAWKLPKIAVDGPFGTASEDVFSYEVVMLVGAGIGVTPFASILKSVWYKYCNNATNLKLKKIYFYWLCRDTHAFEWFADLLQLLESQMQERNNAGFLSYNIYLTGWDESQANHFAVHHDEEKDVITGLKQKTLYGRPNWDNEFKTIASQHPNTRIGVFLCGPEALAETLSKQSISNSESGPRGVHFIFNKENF
Torsin-1A (Homo sapiens), sequence (O14656 whole entry, looked up): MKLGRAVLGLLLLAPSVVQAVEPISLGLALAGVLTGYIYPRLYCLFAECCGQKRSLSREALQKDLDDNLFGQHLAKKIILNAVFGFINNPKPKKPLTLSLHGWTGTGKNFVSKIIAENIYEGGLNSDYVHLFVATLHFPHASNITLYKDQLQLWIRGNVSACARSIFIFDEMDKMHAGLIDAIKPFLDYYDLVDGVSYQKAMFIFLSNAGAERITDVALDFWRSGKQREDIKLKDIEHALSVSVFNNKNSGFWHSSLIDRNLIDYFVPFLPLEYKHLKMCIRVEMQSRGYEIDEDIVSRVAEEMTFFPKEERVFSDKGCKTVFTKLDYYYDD

Turning to `COc1ccc(CCNC(=O)[C@@H]2c3ccccc3C(=O)N(C(C)C)[C@H]2c2ccc(CO)cc2)cc1`, the composite z-score in test [1] is -0.234; in test [6] it was -0.896; in [7] it was -0.253; in the test with Torsin-1A (Homo sapiens) [8], 0.123; with Torsin-1A (Homo sapiens) [9], 0.0739; in test [10], -0.937. In addition, the composite z-score in test [12] is -0.27. For the same compound, the z-score in test [2] is 0.172 (inactive); in test [3], 0.948 (inactive); in test [4] it was 0.351 (inactive); in test [5], -0.859 (inactive); in test [11], 1.73 (inactive); in test [13], 3.24 (inactive). For the same compound, the z-score is 0.785 (inactive) in test [14]; 1.3 (inactive) in [15]; 0.376 (inactive) in test [16]; 0.307 in test [17]; -0.219 (inactive) in [18]; 0.821 (inactive) in test [19]. For the same compound, in [20], the z-score was 0.338.
In the case of `Cc1ccc(S(=O)(=O)N2[C@@H](c3ccccc3)C(C(=O)O)=CC[C@H]2c2ccc(F)cc2)cc1`, the composite z-score came out at 0.148 in test [1]; 1.4 in test [6]; 0.0403 in test [7]; 1.33 with Torsin-1A (Homo sapiens) [8]; 1.64 with Torsin-1A (Homo sapiens) [9]; 0.193 in test [10]. For the same compound, the composite z-score in [12] came to 0.214. Besides, the z-score in test [2] was -1.85 (inactive); in test [3], -0.8 (inactive); in test [4], -0.676 (inactive); in test [5], 0.398 (inactive); in test [11], -0.232 (inactive); in test [13], 2.05 (inactive). Besides, the z-score in [14] was 0.706 (inactive); in test [15], 1.1 (inactive); in [16], 0.66 (inactive); in test [17] it was -0.0796; in test [18], 0.0361 (inactive); in test [19], 0.605 (inactive). In addition, the z-score in test [20] was 0.953.
`C=CC[C@@]1(C(=O)NCCCOC)N=C(c2ccc(OCCCO)cc2)O[C@@H]1c1ccccc1CN=[N+]=[N-]`: the composite z-score in test [1] was determined as 0.645; in test [6], 0.706; in test [7], 0.0921; in the test with Torsin-1A (Homo sapiens) [8], 0.112; in the test with Torsin-1A (Homo sapiens) [9], 0.734; in test [10] it was 0.0532. The composite z-score in test [12] amounted to 0.607. Besides, the z-score in [2] was -3.72 (inactive); in test [3], -0.584 (inactive); in [4], -0.45 (inactive); in test [5], -0.48 (inactive); in test [11], 1.14 (inactive); in test [13], 22.3 (active). Besides, the z-score was 2.5 (inactive) in [14]; 0.493 (inactive) in [15]; -1.34 (inactive) in test [16]; 0.812 in test [17]; -0.477 (inactive) in test [18]; 0.648 (inactive) in [19]. In addition, the z-score in test [20] is -0.274.
With `CO[C@H]1O[C@H](CO)[C@@H](OC(=O)Nc2cccc(F)c2)[C@H](OC(=O)Nc2ccc3c(c2)OCO3)[C@@H]1OC(=O)Nc1ccc2c(c1)OCO2`, the composite z-score came to 0.22 in test [1]; 0.438 in test [6]; 0.0471 in test [7]; 1.17 with Torsin-1A (Homo sapiens) [8]; 1.21 with Torsin-1A (Homo sapiens) [9]; 0.519 in test [10]. In test [12], the composite z-score stood at 0.37. Besides, the z-score in [2] is -3.26 (inactive); in [3] it was 0.221 (inactive); in [4] it was -0.207 (inactive); in test [5] it was -0.41 (inactive); in test [11], -0.727 (inactive); in [13], 12 (active). Moreover, the z-score in test [14] is 2.05 (inactive); in test [15] it was 1.16 (inactive); in test [16] it was 1.18 (inactive); in test [17], 0.296; in [18], -3.87 (inactive); in test [19], -1.07 (inactive). For the same compound, the z-score in test [20] is -1.81.
On to `CC(C)N1C(=O)[C@@]2(Cc3ccccc31)c1ccccc1C(=O)N(Cc1ccccc1C(F)(F)F)[C@H]2c1ccc(CO)cc1`, for which the composite z-score in test [1] is 0.15; in test [6] it was -0.0569; in [7], 0.46; with Torsin-1A (Homo sapiens) [8], -0.375; in the test with Torsin-1A (Homo sapiens) [9], -0.139; in [10] it was 0.376. Further, the composite z-score in test [12] is -0.853. The z-score in test [2] was -0.222 (inactive); in [3] it was -0.121 (inactive); in test [4], 0.155 (inactive); in test [5], 0.176 (inactive); in test [11], -0.49 (inactive); in test [13], 0.382 (inactive). In addition, the z-score is 0.596 (inactive) in [14]; 0.238 (inactive) in test [15]; 0.501 (inactive) in test [16]; -0.0346 in [17]; 0.449 (inactive) in test [18]; -1.18 (inactive) in [19]. In addition, the z-score in test [20] was 0.56.
For the compound `CCOC(=O)C[C@H]1[C@H](OC(=O)c2ccc(-c3ccccc3)cc2)[C@@H](NC(=O)C2CCCCC2)c2cc(OCCCO)ccc2N1C(=O)Cc1ccc(OC)cc1`, the composite z-score was -0.12 in test [1]; 0.226 in test [6]; -0.0259 in test [7]; 0.061 with Torsin-1A (Homo sapiens) [8]; 0.391 with Torsin-1A (Homo sapiens) [9]; 0.106 in test [10]. This compound displayed a composite z-score in test [12] of 0.0315. The z-score was -0.137 (inactive) in test [2]; -0.105 (inactive) in test [3]; -0.155 (inactive) in test [4]; -0.185 (inactive) in test [5]; -0.815 (inactive) in test [11]; 2.23 (inactive) in [13]. Further, the z-score in test [14] is 0.166 (inactive); in test [15], -0.816 (inactive); in [16] it was 0.0141 (inactive); in [17], 0.571; in test [18] it was -0.289 (inactive); in [19], 1.21 (inactive). In addition, in test [20], the z-score came to 0.732.
Turning to `CCCCN1CC=CC23O[C@@H]4/C=C\CCC(C)OC(=O)C4[C@H]2C(=O)N(CCO)[C@@H]3C1=O` (stereo not given in full), the composite z-score in test [1] is -0.122; in [6], -1.52; in test [7], -0.0494; with Torsin-1A (Homo sapiens) [8], 2.84; in the test with Torsin-1A (Homo sapiens) [9], 2.94; in test [10] it was -0.0956. Besides, the composite z-score in [12] was -0.386. For the same compound, the z-score in test [2] was -1.08 (inactive); in [3], -1.31 (inactive); in test [4], -0.627 (inactive); in test [5] it was -0.0432 (inactive); in test [11], 1.36 (inactive); in test [13], 2.6 (inactive). Also, the z-score is 0.254 (inactive) in test [14]; 0.336 (inactive) in test [15]; 0.479 (inactive) in [16]; 0.7 in [17]; 1.01 (inactive) in test [18]; 0.416 (inactive) in test [19]. For the same compound, the z-score in [20] turned out to be 2.29.
For `COc1cc(Cc2cc3c(c(CCc4ccccc4)n2)[Si](C(C)C)(C(C)C)O[C@H]3c2ccccc2)cc(OC)c1OC`, the composite z-score in test [1] is -0.0786; in [6], 0.537; in [7], 0.182; with Torsin-1A (Homo sapiens) [8] it was 0.707; with Torsin-1A (Homo sapiens) [9] it was -0.0236; in [10], -0.418. The composite z-score in test [12] turned out to be 0.101. In addition, the z-score in test [2] is -4.48 (inactive); in test [3], 0.626 (inactive); in test [4], 0.875 (inactive); in test [5], 0.992 (inactive); in [11], -1.77 (inactive); in [13], -0.436 (inactive). Further, the z-score was 0.356 (inactive) in test [14]; -3.89 (inactive) in [15]; 0.0416 (inactive) in [16]; -0.557 in test [17]; 1.25 (inactive) in test [18]; -2.98 (inactive) in test [19]. Also, the z-score in test [20] was -3.87.
